Publication PMC4336329 (PLoS ONE, 2015)
Among all 310,000 compounds or so, about 14,000 (4.5%) showed an effect of 50% or more. The effect is printed as a negative number. The entries come from a sample that favours strong results as a whole.

Biological target: human ether-à-go-go-related gene (hERG) potassium channel (human, UniProt Q12809)
Assay: primary screen, population patch clamp on CHO cells stably expressing hERG; higher = less effect of the substance
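Further: peak tail current of the secondary pulse compared with the same well before compound.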

human ether-à-go-go-related gene (hERG) potassium channel, sequence (Q12809 whole entry, looked up): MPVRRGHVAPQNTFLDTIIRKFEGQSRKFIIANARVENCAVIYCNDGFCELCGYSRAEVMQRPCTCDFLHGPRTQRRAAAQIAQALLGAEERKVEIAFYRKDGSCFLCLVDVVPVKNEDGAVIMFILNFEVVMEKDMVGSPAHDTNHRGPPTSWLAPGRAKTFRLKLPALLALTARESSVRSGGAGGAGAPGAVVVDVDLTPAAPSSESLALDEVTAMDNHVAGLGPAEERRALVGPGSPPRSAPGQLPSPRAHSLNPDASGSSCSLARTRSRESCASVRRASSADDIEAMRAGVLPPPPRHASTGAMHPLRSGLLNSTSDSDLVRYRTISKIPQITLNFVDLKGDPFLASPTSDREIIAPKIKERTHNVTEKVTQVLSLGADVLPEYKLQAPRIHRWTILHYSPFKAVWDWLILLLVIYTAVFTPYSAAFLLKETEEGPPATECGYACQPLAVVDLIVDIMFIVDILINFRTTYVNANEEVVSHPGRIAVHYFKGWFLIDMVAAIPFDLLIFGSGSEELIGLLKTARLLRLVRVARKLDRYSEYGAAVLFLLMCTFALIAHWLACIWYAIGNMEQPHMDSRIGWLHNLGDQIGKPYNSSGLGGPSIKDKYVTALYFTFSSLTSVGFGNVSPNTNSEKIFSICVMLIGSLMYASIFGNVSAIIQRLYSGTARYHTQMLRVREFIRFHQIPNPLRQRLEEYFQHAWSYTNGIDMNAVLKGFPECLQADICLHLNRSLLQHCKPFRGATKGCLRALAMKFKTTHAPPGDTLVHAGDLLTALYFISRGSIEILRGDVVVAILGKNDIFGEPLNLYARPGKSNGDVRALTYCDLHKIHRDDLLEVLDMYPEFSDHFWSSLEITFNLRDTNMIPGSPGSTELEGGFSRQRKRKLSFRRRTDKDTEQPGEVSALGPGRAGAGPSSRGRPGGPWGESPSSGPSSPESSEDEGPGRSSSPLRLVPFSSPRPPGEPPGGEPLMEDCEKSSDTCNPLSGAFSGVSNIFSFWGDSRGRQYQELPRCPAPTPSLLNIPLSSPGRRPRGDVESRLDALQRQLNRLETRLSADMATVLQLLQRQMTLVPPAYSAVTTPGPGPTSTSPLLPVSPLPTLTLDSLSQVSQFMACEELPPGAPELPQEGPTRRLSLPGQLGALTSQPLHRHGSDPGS

SMILES | hERG current change (%, negative = inhibition) at 10uM [%]
O=C(CCc1nc(-c2ccccc2Cl)no1)NCCc1ccccc1 | 7.08
COc1ccc(CN(C(=O)c2ccc(CN3CCOCC3)o2)C(C(=O)NCC2CCCO2)c2ccc(F)cc2)cc1 (centres unmarked) | -4.38
O=C(c1c(F)cccc1F)N1CCCC(c2nc(-c3ccc(F)cc3)no2)C1 (centres unmarked) | -6.69
Cc1csc(NC(=O)C2CCN(S(=O)(=O)c3ccc4c(c3)oc(=O)n4C)CC2)n1 | -11.5
CC(C)[C@H](NC(=O)c1ccco1)C(=O)NC12CC3CC(CC(C3)C1)C2 | -5.81
O=C(O)c1cc(-c2ccc(/C=C3\NC(=O)N(c4ccc(Cl)cc4)C3=O)o2)ccc1Cl | 7.5
Cc1cc(NC(=O)CSc2nc3sc4c(c3c(=O)n2C)CCCC4)no1 | 7.47
O=C(NN1C(=O)c2ccccc2NC1c1ccc([N+](=O)[O-])o1)c1ccc(Br)cc1 (centres unmarked) | -72.7
O=C(O)c1ccccc1-c1ccccc1C(=O)Nc1ccccc1-c1ccccc1 | 19.8
CN(CC(=O)Nc1ccccc1Br)C(=O)c1cccn1C | 16.2
Cc1cc(N)n2nc(C)c(-c3ccccc3)c2n1 | -21.9
CN(/N=C/c1ccc(N(C)C)cc1)C1=NS(=O)(=O)c2ccccc21 | 20.6
COc1ccc(C2C(C(=O)OCC(=O)Nc3ccc(C)cc3)CCC(=O)N2c2ccc(OC)cc2)cc1 (centres unmarked) | -62.4
O=c1[nH]c(=O)n(CCC2=CCCCC2)c(O)c1C=NCCCn1ccnc1 | -17.6
CC1CC(C)CN(CCOc2ccccc2-c2ccccc2)C1.O=C(O)C(=O)O (centres unmarked) | -68.5
CCOC(=O)N1CCN(S(=O)(=O)c2ccc(C(=O)N(CCCN(C)C)c3nc4ccc(Cl)cc4s3)cc2)CC1.Cl | -58.4
O=C(Nc1cccnc1)Nc1cc(Cl)cc(Cl)c1 | 6.81
Cc1ccc(CNC(=O)C2CCCN(c3nn4c(=O)cc(C)nc4s3)C2)cc1 (centres unmarked) | -31.1
Cc1ccccc1-c1cc(C(=O)NCC2CC2)nn1CC1CC(c2cccc([N+](=O)[O-])c2)=NO1 (centres unmarked) | -26.6
O=[N+]([O-])c1ccc2c(c1)[nH]c(=S)n2-c1ccccc1 | 36.4
O=C(CC(Sc1n[nH]c(-c2ccccc2)n1)c1ccccc1)NCc1ccccc1 (centres unmarked) | -16
NC(=O)CSc1nnnn1-c1ccccc1Cl | 6.07
Cc1cc(C)cc(N(CCC#N)C(=O)COC(=O)CN2C(=O)NC(C)(C)C2=O)c1 | 19.6

SMILES | hERG current change (%, negative = inhibition) at 10uM [%]
COc1cc(OC)cc(-c2c(-c3ccc(F)cc3)c3cc(-c4ccc5cc[nH]c5c4)ccc3n2C)c1 | 14.2
Cc1cc(NC(=O)COc2c(C)cccc2C)no1 | 22.3
CCOC(=O)CSc1ccc2nnc(-c3ccccc3)n2n1 | -39.3
COc1ccc(C(=O)NNC(=O)c2ccncc2)cc1[N+](=O)[O-] | 25.2
COc1cc(CN2CCC(CO)(Cc3cccc(C(F)(F)F)c3)CC2)ccc1F | -68.7
N#C/C(C(=O)N1CCOCC1)=c1/s/c(=C\c2ccccn2)c(=O)n1-c1ccccc1 | 17.6
Cn1c(=S)c2[nH]c(SCCN3CCCC3)nc2n(C)c1=O | 10.5
Cc1cc(Nc2ccc3c(c2)OCCO3)c2cccc(C)c2n1.Cl | -40.7
O=c1[nH]c(=O)n(CCc2ccc(F)cc2)c(O)c1C=NCCCn1ccnc1 | -3.22
Cc1noc(C)c1CSc1nc2ccccc2s1 | -10.1
O=c1cc(-c2ccc(O)c(-c3c(O)cc(O)c4c(=O)cc(-c5ccc(O)cc5)oc34)c2)oc2cc(O)cc(O)c12 | -7.09
COc1ccc(-n2nc(C(=O)NCC(=O)NCCCN3CCCCCC3)c3ccccc3c2=O)cc1Cl | -56
COc1ccc(Cl)cc1NC(=O)C(C)N1CCN(C/C=C/c2ccccc2)CC1.O=C(O)C(=O)O (centres unmarked) | -63.4
Cc1cc(C)cc(NC(=S)NCCCO)c1 | -0.803
O=C(CSc1nnc(CN2CCCCC2)n1-c1ccccc1)c1ccc2c(c1)OCO2 | -25.4
COc1ccc(NC(=O)C2CCN(C(=O)c3ccc(OC)cc3)CC2)cc1 | -72.2
COc1ccc(NC(=O)CSC2=NC(=O)CC(C)=N2)cc1 | 15.1
CCCCC(CC(O)COCCC)C(=O)NN (centres unmarked) | 16.1
Cc1cccc(/C(N)=N/OC(=O)Cc2cccs2)c1 | -12.4
COc1cccc(OC)c1OCC(O)CN1CCN(c2ccccc2)CC1.Cl (centres unmarked) | -33.3
C=CCOC(=O)C1=C[C@H](c2coc3ccccc3c2=O)C[C@H](OCc2ccc(CO)cc2)O1 | -62.3
CCn1c(CNC(=O)COc2ccc(C(C)C)cc2)nnc1SCC(=O)Nc1ccccc1F | -60.1
COc1ccc(CCNC(=O)Cc2nn(C)c(=O)c3ccccc23)cc1OC | 0.902

SMILES | hERG current change (%, negative = inhibition) at 10uM [%]
Cc1cc(=O)n2c3ccccc3n(C)c2n1 | 9.7
O=C(Nc1cccnc1)/C(N=Nc1ccc(Cl)c(C(F)(F)F)c1)=C(\O)c1ccccc1 | 29.3
O=C(Nc1ccc2c(c1)OCO2)c1ccc(Cl)s1 | -2.22
O=C(CN1C(=O)NC(c2ccccc2)(c2ccccc2)C1=O)N1CCN(c2ccccc2F)CC1 | -17.4
Cc1cccc2cc(/C=N/NC(=O)c3ccccc3O)c(Cl)nc12 | -2.17
CCN1CCN(C(=O)/C=C/c2ccc([N+](=O)[O-])cc2)CC1 | -64.2
CCCc1nc(N)nc2c1C(=O)CC(C)(C)C2 | -4.47
COc1ccc(-c2noc3c2-c2nc(-c4cccc(C)c4)sc2CC3)cc1 | 7.57
CCOC(=O)C1(CCc2ccccc2)CCN(C(=O)CCc2cnn(C)c2)CC1 | -51.2
COc1ccc(CC(=O)N2CCC(Nc3nc4ccccc4n3Cc3ccc(F)cc3)CC2)cc1 | -71.7
O=C(COc1ccccc1)Nc1nonc1NC(=O)COc1ccccc1 | -12.8
Cc1cc(C)nc(NC(N)=NC(C)c2ccccc2)n1 (centres unmarked) | -0.0621
CC(=O)c1cccc(N(C(=O)c2csnn2)C(C(=O)NC2CCCC2)c2ccccc2)c1 (centres unmarked) | -18.5
C[C@]12CC[C@@H](O)C[C@H]1CC[C@@H]1[C@@H]2CC[C@]2(C)C(=O)CC[C@@H]12 | -3.43
CCC(C)(C)n1nnnc1C(c1cc2ccc(C)cc2[nH]c1=O)N(Cc1cccnc1)Cc1ccco1 (centres unmarked) | -60.6
COc1ccc(C(=O)/C=C/Nc2cc(C)on2)c(OC)c1 | -6.33
Cc1cc(C)c(S(=O)(=O)N2CCN(C(=O)C3COc4ccccc4O3)CC2)c(C)c1 (centres unmarked) | -17
CN(Cc1cccs1)C(=O)c1cc(S(=O)(=O)N2CCOCC2)ccc1N1CCCC1 | -27.1
O=c1[nH]c(=S)n(CCC2=CCCCC2)c(O)c1C=NCCCn1ccnc1 | -69.3
CCOc1ccc(N2C(=O)CC(N3CCc4ccccc43)C2=O)cc1 (centres unmarked) | -3.24
ON1C(c2ccc(Cl)cc2Cl)N(O)[C@H]2CCCC[C@H]21 (some centres unmarked) | -1.85
COc1cc(C2CC(=O)Oc3c2c(=O)n(C)c2ccccc32)ccc1O (centres unmarked) | 14.7
COc1ccc(-n2c3c(cc(C#N)c2=O)C(=O)CCC3)cc1 | 29.1

SMILES | hERG current change (%, negative = inhibition) at 10uM [%]
COc1ccccc1C(CNC(=O)CSc1ccc2ccccc2c1)N(C)C (centres unmarked) | -34.9
COCCNC(=O)CN1C(=O)COc2ccc(Cl)cc21 | 21.8
COc1ccc(C2(CNS(=O)(=O)c3ccc(C)cc3)CCOCC2)cc1 | 15.4
CCC1CCCCN1CC(=O)c1c(C)[nH]c2ccc(OC)cc12 (centres unmarked) | -20.6
CCn1c(SCC(=O)Nc2ccccc2C)nnc1-c1ccccc1O | 1.99
CCCCN1C2CCCC1CC(NC(=O)c1cccc(Cl)c1)C2 (centres unmarked) | -75.5
Cc1ccc(Oc2ccccc2NC(=O)CN2C(=O)NC3(CCCC3)C2=O)cc1 | 11
CCc1nnc(NC(=O)c2cccs2)s1 | 9.54
Cc1ccccc1-c1noc(-c2ccccc2C(=O)NCC2CCCO2)n1 (centres unmarked) | -3.02
Cn1c(=O)n(-c2ccc(Cl)cc2)c(=O)c2c3c(sc21)COC(C)(C)C3 | 3.68
CCN(CCn1cccn1)C(=O)CCc1nnc(-c2ccc3c(c2)OCO3)o1 | -5.68
O=C(CN1CCN(C(=O)c2ccco2)CC1)Nc1ccc(F)cc1F | -49.6
Cc1ccccc1N1CCN(S(=O)(=O)c2ccc3ccccc3c2)CC1 | 9.64
CN(C(=O)CSc1nnc(-c2ccco2)n1Cc1ccccc1)C1CCS(=O)(=O)C1 (centres unmarked) | -6.24
CCc1cc(=O)oc2c(C)c(OCC(=O)NCCCn3ccnc3)ccc12 | -45.9
COC(=O)C(C)n1cnc2c(nnn2-c2ccc(C)cc2)c1=O (centres unmarked) | -10.6
COc1ccc(Nc2ncnc3ccc(C)cc23)cc1 | -3.17
N#C/C(=C\c1ccc(-c2nc3ccccc3s2)o1)C(N)=O | 5.03
CC(c1ccco1)N(C(=O)c1cccc(S(=O)(=O)N(C)C)c1)c1ccccn1 (centres unmarked) | 16
Cc1ccccc1CCNCc1ccc(Br)cc1 | -53.6
CC(CCc1ccccc1)NCC(O)c1cccc([N+](=O)[O-])c1.Cl (centres unmarked) | -56.2
COC(=O)c1cn(-c2ccccc2)nc1-c1cccnc1 | -28.5
COC(=O)c1ccc(-n2cnc(Cl)n2)c(F)c1 | -7.27
